Values joined by “and” are separate entries in the source; they are usually repeats but may differ in a detail not shown here. Equal values may be shown once. Records with an inconclusive call do not appear. Some compounds were tested as several samples or in several runs, with calls that do not always agree. Active and inactive are the calls of the source. Calls come from the whole dose curve; as a rule, active = well fitted curve in the direction sought with a large enough effect in the repeat runs; inconclusive = weak or mixed curves; inactive = no such curve, though single readings can be large; an effect the other way counts as inactive or inconclusive.

A short description of assay [1]: A CellTox Green Cytotoxicity Assay to monitor cytotoxicity in HEK293 cells - 32 hour (AID 1224881). Note: nearly all actives have a fitted effect of over 40% in size. Note: potency is the fitted concentration of half-maximal effect. The essentials: (§1)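 Read-out: fluorescence of a cell-impermeant cyanine dye staining DNA of dead cells, proportional to cytotoxicity. HEK293, 600 cells/well with reagent, compound (23 nL DMSO) added after 5 h; reads at 0, 8, 16, 24, 32, 40 h.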
Assay [2] can be described thus: A CellTox Green Cytotoxicity Assay to monitor cytotoxicity in HepG2 cells - 0 hour (AID 1224882). Note: nearly all actives have a fitted effect of over 35% in size. The essentials: (§2)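 HepG2, 600 cells/well premixed w/ CellTox Green; 5 h settle, 37 C/5% CO2; pintool cpd add (DMSO); 37 C, 40 h; fluorescence read at 0, 8, 16, 24, 32, 40 h.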
Assay [3] is described as follows: A CellTox Green Cytotoxicity Assay to monitor cytotoxicity in HepG2 cells - 32 hour (AID 1224883). Note: nearly all actives have a fitted effect of over 50% in size. Note: potency is the fitted concentration of half-maximal effect. Put shortly:
as §2

The nature of assay [4]: A CellTox Green Cytotoxicity Assay to monitor cytotoxicity in HEK293 cells - 8 hour (AID 1224884). Note: nearly all actives have a fitted effect of over 35% in size. Note: potency is the fitted concentration of half-maximal effect. The essentials:
as §1

Assay [5] in a line: qHTS RealTime-Glo MT Cell Viability Assay in HepG2 cells - 16 hour (AID 1224885). Note: nearly all actives have a fitted effect of over 50% in size. Note: potency is the fitted concentration of half-maximal effect. Put shortly: (§3)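 Cells + NanoLuc/prosubstrate dispensed (600 cells/well) → 5 h at 37 C/5% CO2 → compounds in DMSO transferred → 40 h incubation at 37 C, luminescence read at 0, 8, 16, 24, 32, 40 h.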
Assay [6] in a line: qHTS RealTime-Glo MT Cell Viability Assay in HEK293 cells - 24 hour (AID 1224886). Note: nearly all actives have a fitted effect of over 50% in size. Note: potency is the fitted concentration of half-maximal effect. The essentials: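 Tox21 10K qHTS, HEK293, 600 cells/well, RealTime-Glo reagent co-dispensed with cells; 5 h preincubation, compound by pintool, 37 C, luminescence at 0–40 h.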
The nature of assay [7]: qHTS RealTime-Glo MT Cell Viability Assay in HEK293 cells - 8 hour (AID 1224887). Note: nearly all actives have a fitted effect of over 50% in size. Note: potency is the fitted concentration of half-maximal effect. The essentials: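 Luminescence readout at each listed time point; HEK293, 600 cells/well, RealTime-Glo MT reagent added with cells; compounds pinned (23 nL in DMSO) after 5 h at 37 C; continuous culture at 37 C.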
Assay [8] can be described thus: A CellTox Green Cytotoxicity Assay to monitor cytotoxicity in HEK293 cells - 16 hour (AID 1224888). Note: nearly all actives have a fitted effect of over 35% in size. Note: potency is the fitted concentration of half-maximal effect. Put shortly: as §1
A short description of assay [9]: qHTS RealTime-Glo MT Cell Viability Assay in HepG2 cells - 0 hour (AID 1224889). Note: nearly all actives have a fitted effect of over 50% in size. Put shortly: as §3
Assay [10] can be described thus: A CellTox Green Cytotoxicity Assay to monitor cytotoxicity in HepG2 cells - 8 hour (AID 1224890). Note: nearly all actives have a fitted effect of over 45% in size. Note: potency is the fitted concentration of half-maximal effect. Put shortly: as §2
% is set by controls: 0 for no effect and ±100 for the full control effect.

Consider `CCC[CH2][Sn]([CH2]CCC)([CH2]CCC)[O]C(=O)c1ccccc1`, for which the Potency is 977 nM (active) in assay [1]; 692 nM (active) in [3]; 11 µM (active) in assay [4]; 616 nM (active) in [5]; 389 nM (active) in assay [6]; 871 nM (active) in assay [7]. For the same compound, the Potency was 4.36 µM (active) in assay [8] and 1.1 µM (active) in [10]. The Potency entry in assay [2] and in assay [9] was “inactive” throughout.

On to `CN(C)C(=S)S`, for which the Potency in [1] is 8.88 µM (active) and 3.07 µM (active) and 6.92 µM (active); in [3] it was 17.7 µM (active) and 5.45 µM (active) and 11 µM (active); in [5], “inactive and 15.5 µM (active)”; in assay [6], 11.2 µM (active) and 1.73 µM (active) and 11 µM (active). In addition, the Potency entry in [2], in assay [4], in assay [7], in assay [9] and in [10] was “inactive” throughout.

Consider `C[C@@H](Oc1ccc(Cl)cc1Cl)C(=O)O`, for which the Potency entry in [1], in [2], in assay [3], in assay [4], in [5] and in assay [6] was “inactive” in each case. Moreover, the Potency result in assay [7], in assay [8], in assay [9] and in [10] was “inactive” throughout.

On to `BrC(Br)Br`, for which the Potency result in assay [1], in assay [2], in [3], in assay [4], in assay [5] and in assay [6] was “inactive” each time. The Potency result in assay [7], in [8], in [9] and in [10] was “inactive” each time.

As for `COP(=O)(CCC(=O)NCO)OC`, the Potency result in [1], in assay [2], in assay [3], in assay [4], in assay [5] and in assay [6] was “inactive” throughout. Besides, the Potency entry in assay [7], in assay [8], in assay [9] and in assay [10] was “inactive” in each case.

Take `CCN`: the Potency result in [1], in assay [2], in assay [3], in assay [4], in assay [5] and in assay [6] was “inactive” each time. Also, the Potency entry in assay [7], in assay [8], in assay [9] and in [10] was “inactive” in each case.

For the compound `Cc1cc(Cl)ccc1O[C@H](C)C(=O)O`, the Potency result in assay [1], in [2], in assay [3], in assay [4], in assay [5] and in assay [6] was “inactive” throughout. The Potency result in [7], in [8], in assay [9] and in [10] was “inactive” throughout.

For `CC(O)C#N` (stereo not given), the Potency entry in assay [1], in assay [2], in [3], in assay [4], in assay [5] and in assay [6] was “inactive” throughout. The Potency result in [7], in assay [8], in [9] and in assay [10] was “inactive” each time.

As for `BrCBr`, the Potency entry in assay [1], in assay [2], in assay [3], in assay [4], in [5] and in [6] was “inactive” throughout. Besides, the Potency entry in [7], in [8], in assay [9] and in [10] was “inactive” throughout.

Turning to `N#Cc1ccccc1N`, the Potency result in [1], in assay [2], in [3], in assay [4], in [5] and in assay [6] was “inactive” in each case. For the same compound, the Potency entry in [7], in [8], in [9] and in assay [10] was “inactive” throughout.

As for `CN(C)CCc1c[nH]c2cccc(O)c12`, the Potency entry in [1], in assay [2], in [3], in assay [4], in [5] and in assay [6] was “inactive” throughout. In addition, the Potency result in assay [7], in assay [8], in [9] and in [10] was “inactive” throughout.

For the compound `CNC(C)Cc1ccc2c(c1)OCO2` (stereo not given), the Potency entry in assay [1], in [2], in [3], in [4], in [5] and in [6] was “inactive” throughout. In addition, the Potency result in [7], in assay [8], in [9] and in assay [10] was “inactive” in each case.

With `CCc1cc(C)cc(CC)c1-c1c(OC(=O)C(C)(C)C)n2n(c1=O)CCOCC2`, the Potency result in assay [1], in assay [2], in [3], in assay [4], in [5] and in assay [6] was “inactive” in each case. For the same compound, the Potency entry in [7], in [8], in assay [9] and in [10] was “inactive” in each case.

Regarding `ClCCN1CCOCC1`, the Potency entry in assay [1], in assay [2], in assay [3], in assay [4], in assay [5] and in assay [6] was “inactive” throughout. For the same compound, the Potency result in assay [7], in assay [8], in [9] and in assay [10] was “inactive” each time.

Consider `COC(=O)N(C(=O)N1COC2(C(=O)OC)Cc3cc(Cl)ccc3C2=N1)c1ccc(OC(F)(F)F)cc1` (stereo not given), for which the Potency entry in assay [1], in assay [2], in [3], in assay [4], in assay [5] and in assay [8] was “inactive” in each case. The Potency entry in assay [9] and in assay [10] was “inactive” each time.

For `N#C/C=C/C#N`, the Potency entry in [1], in [2], in assay [3], in assay [4], in assay [5] and in assay [8] was “inactive” in each case. Also, the Potency result in assay [10] was “inactive”.

On to `Oc1cccc(-c2ccccc2)c1`, for which the Potency entry in assay [1], in assay [2], in assay [3], in assay [4], in [5] and in assay [8] was “inactive” each time. For the same compound, the Potency result in assay [9] and in [10] was “inactive” each time.

As to `CC(=O)C(Cl)(Cl)Cl`, the Potency entry in assay [1], in assay [2], in assay [3], in [4], in assay [5] and in assay [8] was “inactive” each time. Further, the Potency entry in [10] is “inactive”.

With `Clc1ccc(C(c2ccc(Cl)cc2)C(Cl)(Cl)Cl)cc1`, the Potency in assay [1] was 55.3 µM (active) and inactive; in assay [7] it was 39200 nM (active). Besides, the Potency entry in assay [2], in assay [3], in assay [4], in assay [5], in assay [8] and in [9] was “inactive” throughout. The Potency result in [10] is “inactive”.

On to `CC(C)OC(=O)C(O)(c1ccc(Cl)cc1)c1ccc(Cl)cc1`, for which the values for the Potency in assay [1], in assay [3] and in assay [6] were 54900 nM (active), 27500 nM (active) and 21900 nM (active), respectively. Moreover, the Potency result in assay [2], in assay [4] and in [9] was “inactive” throughout.

On to `CCCCCCCCCCCCCCCC[n+]1ccccc1`, for which the Potency in assay [1] was 34.2 µM (active) [middle of 4 runs]; in assay [3], 15.5 µM (active) [middle of 4 runs]; in [4], 49 µM (active) [middle of 4 runs]; in [7], 45.7 µM (active) and 54.9 µM (active) and 54.2 µM (active); in assay [8], 49 µM (active) [middle of 4 runs]; in assay [10] it was 49 µM (active) and 48.3 µM (active) and 16.9 µM (active). Besides, the Potency result in [2] and in [9] was “inactive” each time.

As to `CCCCOP(=O)(CCCC)OCCCC`, the Potency result in assay [1], in assay [2], in assay [3], in assay [4], in [5] and in assay [8] was “inactive” throughout. Also, the Potency result in assay [9] and in [10] was “inactive” in each case.
